Results filed as inconclusive are left out. Calls of active or inactive are those of the source. The call rests on the fitted dose curve; in most records, active means well fitted curve in the direction sought with a large enough effect; inconclusive means small, poorly fitted or top-dose-only effect, or another doubt; inactive means no such curve, though single readings can be large; an effect the other way counts as inactive or inconclusive.
Target: ATP-dependent 6-phosphofructokinase (Trypanosoma brucei brucei) (UniProt O15648)
Sequence (O15648 whole entry, looked up): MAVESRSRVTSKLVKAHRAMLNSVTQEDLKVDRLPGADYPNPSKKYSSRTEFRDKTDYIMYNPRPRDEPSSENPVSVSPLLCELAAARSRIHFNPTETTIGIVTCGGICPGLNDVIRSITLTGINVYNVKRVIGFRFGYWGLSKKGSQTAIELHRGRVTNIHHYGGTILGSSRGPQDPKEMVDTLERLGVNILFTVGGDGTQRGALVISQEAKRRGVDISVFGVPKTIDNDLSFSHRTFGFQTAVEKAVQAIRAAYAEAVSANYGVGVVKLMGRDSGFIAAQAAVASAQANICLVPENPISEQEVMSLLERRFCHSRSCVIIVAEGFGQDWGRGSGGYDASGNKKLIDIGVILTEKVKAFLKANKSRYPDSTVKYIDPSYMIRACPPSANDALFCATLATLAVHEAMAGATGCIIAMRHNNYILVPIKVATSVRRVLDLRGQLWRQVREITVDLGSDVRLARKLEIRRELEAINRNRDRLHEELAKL
Assay: qHTS Assay to Find Inhibitors of T. brucei phosphofructokinase: hit validation (AID 492961);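 further: luminescence reports ADP formed as PFK phosphorylates fructose-6-phosphate with ATP; on the % scale 0 is the no-effect control and ±100 the full control effect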
Conditions: T. brucei PFK, ADP-Glo luminescence; series mostly up to 51.4 µM; activity change, negative = inhibition: at the top concentration
Outline: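 PFK 1.25 nM, F6P 0.5 mM, ATP 0.1 mM, MgCl2 5 mM, 0.1 M TEA pH 8.0, Tween20 0.01%, BSA 0.1%; 45 min RT. ADP-Glo two-step detection, luminescence. qHTS titration; curve fitting with curve-class categorization.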

Row | Structure (SMILES) | activity change, negative = inhibition | outcome
1 | CC(=O)N[C@@H](CS)C(=O)O | -0.69% (inactive) | 
2 | Clc1ccc(Cn2c(CN3CCCC3)nc3ccccc32)cc1 | 5.07% [at 24.3 µM] (inactive) | 
3 | O=C(O)CCc1nc(-c2ccccc2)c(-c2ccccc2)o1 | -4.79% (inactive) | 
4 | O=C1NCC2(CCN(CCc3ccccc3)CC2)O1 | -3.25% (inactive) | 
5 | CC(=O)CCCCn1c(=O)c2c(ncn2C)n(C)c1=O | 2.59% [at 24.3 µM] (inactive) | 
6 | CN(C)CCC(c1ccccc1)c1ccccn1 (centres undefined) | -5.95% (inactive) | 
7 | CCN(CC)C(=O)c1ccc(O)c(OC)c1 |  | inactive
8 | CCN1CCC[C@H]1CNC(=O)c1cc(S(N)(=O)=O)ccc1OC | -2.57% (inactive) | 
9 | Cc1cccc(C)c1OCC(C)N (centres undefined) | -4.51% (inactive) | 
10 | C[N+](C)(C)CCCCCC[N+](C)(C)C | -3.2% (inactive) | 
11 | CCN(CC)CCOC(=O)c1ccc(N)cc1 | -8.48% [at 24.3 µM] (inactive) | 
12 | NCCS | 4.15% (inactive) | 
13 | COc1ccccc1N1CCN(CCCNc2cc(=O)n(C)c(=O)n2C)CC1 | 0.126% (inactive) | 

Test system: not listed separately
Assay: Validation screen for small molecules that induce genotoxicity in human embryonic kidney (HEK293T) cells expressing luciferase-tagged ELG1 (AID 493106); further: potency means the concentration at half of the fitted maximal effect; on activity change, positive = ELG1 induction: 0% is about no effect
Conditions: luminescence; series mostly up to 46.1 µM; activity change, positive = ELG1 induction: at the top concentration
Outline: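 ELG1-luciferase reporter readout (ONE-Glo, 30 min, room temperature) after 16 hr compound treatment at 37 °C of HEK293T cells at 2,000 per well. Rising luminescence flags genotoxic stress.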

Row | Structure (SMILES) | activity change, positive = ELG1 induction | Potency
14 | CC(=O)N[C@@H](CS)C(=O)O | 4.48% (inactive) | 
15 | COC(=O)[C@@H]1[C@H]2C[C@H]3c4[nH]c5ccccc5c4CCN3C[C@@H]2CC[C@@H]1O | -5.84% (inactive) | 
16 | CCCNC(=O)NS(=O)(=O)c1ccc(Cl)cc1 | -2.98% (inactive) | 
17 | CC(=O)c1ccc(S(=O)(=O)NC(=O)NC2CCCCC2)cc1 | -6.68% (inactive) | 
18 | Clc1ccc(Cn2c(CN3CCCC3)nc3ccccc32)cc1 | -13.8% (inactive) | 
19 | O=C(O)CCc1nc(-c2ccccc2)c(-c2ccccc2)o1 | -4.09% (inactive) | 
20 | CC(C)NCC(O)COc1cccc2[nH]ccc12 (centres undefined) | -7.7% (inactive) | 
21 | CC(=O)CCCCn1c(=O)c2c(ncn2C)n(C)c1=O | -0.963% (inactive) | 
22 | CN(C)CCC(c1ccccc1)c1ccccn1 (centres undefined) | -1.14% (inactive) | 
23 | CC(C)OC(=O)C(C)(C)Oc1ccc(C(=O)c2ccc(Cl)cc2)cc1 | -14.7% (inactive) | 
24 | O=c1c(-c2ccc(O)cc2)coc2cc(O)ccc12 |  | 20.6 µM (active)
25 | CCN(CC)C(=O)c1ccc(O)c(OC)c1 | -7.07% (inactive) | 
26 | CCN1CCC[C@H]1CNC(=O)c1cc(S(N)(=O)=O)ccc1OC | -1.75% (inactive) | 
27 | NC(N)=Nc1nc(CSCC/C(N)=N/S(N)(=O)=O)cs1 | -1.05% (inactive) | 
28 | Cc1cccc(C)c1OCC(C)N (centres undefined) | -8.06% (inactive) | 
29 | O=C1NC(=O)C(c2ccccc2)(c2ccccc2)N1 | -5.6% (inactive) | 
30 | C[N+](C)(C)CCCCCC[N+](C)(C)C |  | inactive
31 | CCN(CC)CCOC(=O)c1ccc(N)cc1 | -7.85% (inactive) | 
32 | NCCS | -3.37% (inactive) | 
33 | COc1ccccc1N1CCN(CCCNc2cc(=O)n(C)c(=O)n2C)CC1 | -4.42% (inactive) | 
34 | CCCCC1C(=O)N(c2ccccc2)N(c2ccccc2)C1=O | -2.41% (inactive) | 
